Test results published in PubChem BioAssay (NCI).
Compounds without any hit were thinned out: in the full panel of roughly 83,000, 20% have a hit.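 The test compound was applied at a single concentration to cells in 96-well plates for 48 hours, and percent growth was recorded.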 Active and inactive are the calls of the source. How the source made its calls: active means growth percent below 10; inactive means the rest.

Key:
Experiment in all cases: NCI-60 one-dose screen, 48 h (100 = growth as untreated, 0 = no growth, -100 = all killed)
Settings in all cases: 10 µM unless noted
DU-145 prostate = tested on: DU-145 prostate
K-562 leukemia = tested on: K-562 leukemia
MALME-3M melanoma = tested on: MALME-3M melanoma
MDA-MB-231 breast = tested on: MDA-MB-231 breast
RXF 393 renal = tested on: RXF 393 renal
SF-268 CNS = tested on: SF-268 CNS
SF-295 CNS = tested on: SF-295 CNS
SF-539 CNS = tested on: SF-539 CNS
UACC-257 melanoma = tested on: UACC-257 melanoma
M14 melanoma = tested on: M14 melanoma

Measured: growth

O=C1c2ccccc2C(=O)c2c1c(C(=O)NCc1ccccc1)c1ccccn21
inactive: DU-145 prostate 104% | K-562 leukemia 84.5% | MALME-3M melanoma 108% | MDA-MB-231 breast 96.8% | RXF 393 renal 104% | SF-268 CNS 104% | SF-295 CNS 98.1% | SF-539 CNS 104% | UACC-257 melanoma 90.2% | M14 melanoma 105%

O=C(N/N=C\c1ccccc1S(=O)(=O)O)N/N=C/c1ccccc1S(=O)(=O)O
inactive: DU-145 prostate 106% | K-562 leukemia 97.9% | MALME-3M melanoma 105% | MDA-MB-231 breast 102% | RXF 393 renal 112% | SF-268 CNS 102% | SF-295 CNS 101% | SF-539 CNS 111% | UACC-257 melanoma 93.2% | M14 melanoma 102%

O=C(Nc1ccc(Br)cc1)C1=NCCCCN1
inactive: DU-145 prostate 85.1% | K-562 leukemia 50.8% | MALME-3M melanoma 104% | MDA-MB-231 breast 92.1% | RXF 393 renal 110% | SF-268 CNS 79.6% | SF-295 CNS 98.2% | SF-539 CNS 90.9% | UACC-257 melanoma 100% | M14 melanoma 81.6%

C[C@H](CCCC(=O)NCC#CCN1CCN(C)CC1)[C@H]1CC[C@H]2[C@@H]3CC[C@@H]4CC(=O)CC[C@]4(C)[C@H]3CC[C@]12C
inactive: DU-145 prostate 102% | K-562 leukemia 57.9% | MALME-3M melanoma 65.7% | MDA-MB-231 breast 102% | RXF 393 renal 86.3% | SF-268 CNS 95.5% | SF-295 CNS 106% | SF-539 CNS 78.6% | UACC-257 melanoma 96.3% | M14 melanoma 85.1%

COC(=O)c1nc(-c2ccccc2)oc1S(=O)(=O)NCC(c1ccc(Cl)cc1)N1CCOCC1 (stereo not given)
inactive: DU-145 prostate 78.2% | K-562 leukemia 13.4% | MALME-3M melanoma 76.9% | MDA-MB-231 breast 75.8% | RXF 393 renal 83.6% | SF-268 CNS 77% | SF-295 CNS 101% | SF-539 CNS 92.3% | UACC-257 melanoma 87.3% | M14 melanoma 35%

O=C(O)c1cn(C2CC2)c2cc(N3CCN(C(=O)Nc4nc(-c5ccc(Br)cc5)cs4)CC3)c(F)cc2c1=O
active: UACC-257 melanoma 3.57%
inactive: DU-145 prostate 17% | K-562 leukemia 18% | MALME-3M melanoma 29.3% | MDA-MB-231 breast 28.9% | RXF 393 renal 25.2% | SF-268 CNS 24.2% | SF-295 CNS 19.5% | SF-539 CNS 23.6% | M14 melanoma 23.7%

CO[C@H](C(=O)[C@@H](O)[C@@H](C)O)[C@@H]1Cc2cc3cc(O[C@H]4C[C@@H](O[C@H]5C[C@@H](O)[C@H](O)C(C)O5)[C@H](O)C(C)(O)O4)cc(O)c3c(O)c2C(=O)[C@H]1O[C@H]1C[C@@H](O[C@H]2C[C@@H](O[C@H]3C[C@@H](OC)[C@H](O)C(C)O3)[C@@H](O)C(C)O2)[C@H](O)C(C)O1 (stereo not given in full)
inactive: DU-145 prostate 17.5% | K-562 leukemia 29.9% | MDA-MB-231 breast 25.1% | SF-268 CNS 34.8% | SF-295 CNS 14.4% | M14 melanoma 34.2%
active: MALME-3M melanoma -11.4% | RXF 393 renal -35.1% | SF-539 CNS 9.92% | UACC-257 melanoma -16%

C=CN(C(=O)N1CCN(c2cc3c(cc2F)c(=O)c(C(=O)O)cn3C2CC2)CC1)c1nc(-c2ccc(OC)cc2)cs1
inactive: DU-145 prostate 30.9% | K-562 leukemia 21.9% | MALME-3M melanoma 42.7% | MDA-MB-231 breast 22.1% | RXF 393 renal 20% | SF-268 CNS 29.6% | SF-295 CNS 11.8% | SF-539 CNS 25.8% | UACC-257 melanoma 26.9% | M14 melanoma 32.1%

O=C(NCc1cccc(CNC(=O)Nc2nc3ccccc3[nH]2)c1)Nc1nc2ccccc2[nH]1
inactive: RXF 393 renal 43.1% | SF-539 CNS 27.5%
active: DU-145 prostate -32.6% | K-562 leukemia 0.347% | MALME-3M melanoma -74.2% | MDA-MB-231 breast -66.6% | SF-268 CNS 0.441% | SF-295 CNS 5.41% | UACC-257 melanoma -54.1% | M14 melanoma -77.4%

O=C(c1c[nH]c2ccccc12)c1n[nH]c(=S)n1-c1cccc(Br)c1
inactive: DU-145 prostate 103% | K-562 leukemia 84.6% | MALME-3M melanoma 95.4% | MDA-MB-231 breast 76.9% | RXF 393 renal 104% | SF-268 CNS 95.4% | SF-295 CNS 102% | SF-539 CNS 106% | UACC-257 melanoma 97.4% | M14 melanoma 99.3%

Cc1ccc(-c2nc(SCc3nc4cc(Cl)c(Cl)cc4[nH]3)[nH]c(=O)c2C#N)cc1
inactive: DU-145 prostate 91.6% | K-562 leukemia 93.4% | MALME-3M melanoma 95.6% | MDA-MB-231 breast 97.9% | RXF 393 renal 108% | SF-268 CNS 91.6% | SF-295 CNS 104% | SF-539 CNS 97.5% | UACC-257 melanoma 91.3% | M14 melanoma 91.2%

CN(C)c1ccc(/C=C(\C#N)c2cc3ccccc3[nH]2)cc1
active: SF-295 CNS 8.98% | SF-539 CNS 6.06% | M14 melanoma 9.05%
inactive: DU-145 prostate 24.5% | K-562 leukemia 14% | MALME-3M melanoma 63.9% | MDA-MB-231 breast 31.9% | RXF 393 renal 28.9% | SF-268 CNS 39.8% | UACC-257 melanoma 57.1%
